HIF-2a inh = HIF-2a reporter inhibitors, primary screen, luminescence, 786-0 RCC cells. 786-0 RCC cells HIF-2a reporter, luciferase luminescence, overnight. inhibition, % at 18.8 µM. hit rate 0.72% among 360,000. AID 624352, 2012;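 active means inhibition of the luminescence signal of 40% or more relative to plate controls, in a single-dose primary screen at 18.75 µM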
KKLEB tox = cytotoxicity in KKLEB CF airway cells, primary screen, cytotoxicity control for CF NF-kB inhibitor project, cell-based, uHTS, fluorescence assay plates; KKLEB CF airway cells viability, ATPlite luminescence, overnight; active compounds read low; cells stimulated with P. aeruginosa culture filtrate; activity change (cytotoxicity), % at 5 µM; hit rate 0.36% among 360,000; AID 602141, 2011;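 active means corrected activity change at or below -50% at 5 µM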
CF NFkB block = inhibitors of PAF-induced NF-kB signaling, primary screen, cell-based, GFP fluorescence, uHTS | inhibition, % at 5 µM | KKLEB NF-kB-GFP reporter, GFP fluorescence overnight | hit rate 0.86% among 360,000;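 active means at least 50% inhibition at 5 µM, scaled per plate between neutral and stimulator controls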;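 further: PAF is a Pseudomonas aeruginosa culture filtrate used as stimulus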
TRPM1 prom inh = inhibitors of MITF-dependent TRPM1 promoter reporter, primary screen, cell-based, SK-MEL-5, single point, luciferase; SK-MEL-5 TRPM1 promoter luciferase, 24 h; inhibition, % at 12.5 µM; hit rate 0.83% among 330,000; AID 488899, 2010;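 active means mean inhibition across replicates of 60% or more, whatever share of single replicates reaches that level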
LMP1 NFkB inh = EBV LMP1-driven NF-kappaB luciferase reporter inhibitors, primary screen, cell-based, luminescence, single point. hit rate 0.69% among 350,000. AID 504558, 2011. LMP1-induced NF-kappaB luciferase reporter cells. inhibition, % at 12.5 µM; in the data active means inhibition above about 41%
Peg3 prom inh = Peg3 promoter-driven luciferase inhibitors, primary screen, cell-based, HeLa, luciferase luminescence. HeLa PEG-Prom luciferase reporter, overnight. inhibition, % at 20 µM. hit rate 1.7% among 360,000;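 active means inhibition of at least 50% at 20 µM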
Mdm2 MdmX conf = retested Mdm2-MdmX interaction blockers, confirmation, cell-based, luminescence, single concentration, set 2. shares compounds with HIF-2a inh. SaOS-2 split-luciferase Mdm2/MdmX complementation. inhibition, % at 8 µM. hit rate 99% among 740. AID 504601, 2011;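 active means mean inhibition of the luminescence signal across two replicates at or above 26 percent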
HIF-2a conf = HIF-2a reporter inhibitor retest, confirmation, luminescence, 786-0 RCC cells. shares compounds with HIF-2a inh. HIF-2a luciferase reporter luminescence, overnight. inhibition, % at 18.8 µM. hit rate 56% among 1,800;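 active means mean inhibition across four replicates of at least 40 percent at the single tested concentration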
HIF-1a cs = HIF-1a luciferase reporter signal reduction – MiaPaCa-2 cells, single concentration, counter-screen for HIF-2a inhibitor project, confirmation | shares compounds with HIF-2a inh | MiaPaCa-2 HIF-1a luciferase reporter, desferoxamine, overnight | inhibition, % at 18.8 µM | hit rate 72% among 1,800 | AID 651589, 2012;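 active means mean inhibition of the reporter signal across four replicates at the single tested dose of 50% or more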
Of the large screens only hits and unclear results are named; the others gave an inactive call (follow-up assays come after a bar, where shown). Compounds with a hit are over-represented: about 3% of the library has one in this group of screens.

CCOc1ccc2nc(C)cc(Nc3cccc([N+](=O)[O-])c3)c2c1	HIF-2a inh 62.9, TRPM1 prom inh 83.5, Peg3 prom inh 91.7 | Mdm2 MdmX conf 103.2 | HIF-2a conf inactive | HIF-1a cs 101.2
COc1cccc(-c2coc3cc4oc(=O)c(CCC(=O)O)c(C)c4cc23)c1	HIF-2a inh 40 | HIF-2a conf 57 | HIF-1a cs 51
COc1ccc(C(=O)N2CCCCC2c2cc(C(=O)NCc3ccccc3)no2)cc1 (configuration not stated)	none (no result: TRPM1 prom inh, LMP1 NFkB inh)
COCCCNC(=O)c1ccc(-n2nc(C(F)(F)F)cc2-c2cccs2)cc1	HIF-2a inh 49 | HIF-2a conf inactive | HIF-1a cs inactive
CC(C)CN(C(=O)COC(=O)c1ccccc1SCC(=O)N1CCCC1)C1CCS(=O)(=O)C1 (configuration not stated)	none
CC(=O)N(Cc1ccc(F)cc1)C1=C(NCCc2ccccc2)C(=O)c2ccccc2C1=O	HIF-2a inh 91, KKLEB tox -55, CF NFkB block 86, TRPM1 prom inh 104, LMP1 NFkB inh 76, Peg3 prom inh 103 | Mdm2 MdmX conf 101
CC1C(=O)N(Cc2cn(CCC3OCCO3)nn2)CCS(=O)(=O)N1Cc1ccc(-c2ccc(Cl)cc2)cc1 (configuration not stated)	none (no result: TRPM1 prom inh)
CN(C)CCCNC(=O)/C(=C\c1ccc(-c2cccc([N+](=O)[O-])c2)o1)NC(=O)c1ccccc1	none
CC(C)N1CCc2c(sc(NC(=O)Cc3ccccc3)c2C(N)=O)C1	none (no result: TRPM1 prom inh)
CC1(C(=O)NS(=O)(=O)c2ccccc2)CCN1C(=O)c1ccc(C2CCCCC2)cc1 (configuration not stated)	none (no result: TRPM1 prom inh, LMP1 NFkB inh)
CCn1cc([N+](=O)[O-])c(C(=O)Nc2ccn(C34CC5CC(CC(C5)C3)C4)n2)n1	none
O=C(O)CCC1(c2ccccc2)NC(=O)NC1=O (configuration not stated)	HIF-2a inh 44.3 | HIF-2a conf inactive | HIF-1a cs inactive
CCN(C(=O)CSc1nnc(NCc2ccccc2)s1)C1CCS(=O)(=O)C1 (configuration not stated)	none
COc1ccc(-c2ccc(C(=O)Nc3ccc(C(C)C)cc3)c3occc23)c(C)c1	none (no result: TRPM1 prom inh, LMP1 NFkB inh)
O=C(O)c1cccc(C(=O)Nc2cccc(NC(=O)C3CCCO3)c2)c1 (configuration not stated)	HIF-2a inh 49 | HIF-2a conf 48 | HIF-1a cs inactive
O=S(=O)(CCSc1nc2ccccc2s1)c1nc2ccccc2s1	HIF-2a inh 57, CF NFkB block 73, Peg3 prom inh 58 | Mdm2 MdmX conf 103 | HIF-2a conf inactive | HIF-1a cs 69
Cc1ccc(-n2nc3c(N4CCC(C(=O)NCCc5ccccc5C)CC4)nnc(C)c3c2C)cc1	HIF-2a inh 49, TRPM1 prom inh 94, Peg3 prom inh 58 | HIF-2a conf inactive | HIF-1a cs inactive
O=C(Nc1ccc(N2CCOCC2)cc1)c1csc(COCCO)n1	none (no result: TRPM1 prom inh, LMP1 NFkB inh)
CCOC(=O)c1sc(Nc2nc3cc4c(cc3s2)OCO4)cc1C	none
CC(=O)Nc1nc(-c2ccc3c(c2)CCN3C(=O)C2CC2)c(C)s1	LMP1 NFkB inh 82 | Mdm2 MdmX conf 97
CN(C)Cc1c(O)ccc2c1O/C(=C\C=C\c1ccccc1)C2=O	TRPM1 prom inh 93.0 | Mdm2 MdmX conf inactive
N#Cc1sc2nccc(Nc3ccccc3)c2c1N	CF NFkB block 81 (no result: TRPM1 prom inh, LMP1 NFkB inh) | Mdm2 MdmX conf 91

Screening data (PubChem BioAssay)
